PubChem BioAssay (NCI)
The panel holds about 83,000 compounds, 20% with a hit somewhere; the sample as a whole holds those more often.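 In brief: 96-well plates, 48 h treatment, single concentration, percent growth endpoint.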 A number with no mark means an inactive call. The source made the active and inactive calls. Rule for the calls: active = growth percent below 10; inactive = the rest.

Key:
Assay in all cases: NCI-60 one-dose screen, 48 h (100 = growth as untreated, 0 = no growth, -100 = all killed)
Details in all cases: 10 µM
[1] = system: HCT-15 colon
[2] = system: HT29 colon
[3] = system: SNB-75 CNS
[4] = system: SNB-19 CNS
[5] = system: U251 CNS
[6] = system: PC-3 prostate
[7] = system: SK-MEL-5 melanoma
[8] = system: UACC-62 melanoma
[9] = system: SK-MEL-28 melanoma
[10] = system: SK-MEL-2 melanoma
[11] = system: SN12C renal
[12] = system: UO-31 renal
[13] = system: TK-10 renal
[14] = system: ACHN renal
[15] = system: CAKI-1 renal
[16] = system: A498 renal
[17] = system: MOLT-4 leukemia
[18] = system: LOX IMVI melanoma
[19] = system: EKVX NSCLC
[20] = system: CCRF-CEM leukemia

| Compound | growth [1] | growth [2] | growth [3] | growth [4] | growth [5] | growth [6] | growth [7] | growth [8] | growth [9] | growth [10] | growth [11] | growth [12] | growth [13] | growth [14] | growth [15] | growth [16] | growth [17] | growth [18] | growth [19] | growth [20] |
| --- | --- | --- | --- | --- | --- | --- | --- | --- | --- | --- | --- | --- | --- | --- | --- | --- | --- | --- | --- | --- |
| O=C(CI)OCC(COC(=O)CI)OC(=O)CI | 53% | 79.2% | 116% | 101% | 100% | 94% | 93.1% | 80.9% | 92.3% | 83.1% | 76.8% | -89.8% (active) | 78.9% | 11.2% | -17.6% (active) | 108% | 44.4% |  |  |  |
| NS(=O)(=O)Oc1ccc(NC(=O)C2CCCCCC2)cc1 | 100% | 108% | 96.1% | 101% | 100% | 96.5% | 101% | 99.7% |  | 106% | 99.1% | 82.1% | 105% | 97.3% | 87.4% | 122% |  | 98.8% | 85.1% |  |
| OCC1OC(n2ccc3c(NO)ncnc32)C(O)C1O (stereo not given) | -37.6% (active) | -1.97% (active) | -24.2% (active) | -0.974% (active) | 0.0054% (active) | -7.72% (active) | -90.8% (active) |  | -47.5% (active) | -78.6% (active) | -27.2% (active) | -25% (active) | -15.1% (active) | -15.3% (active) | 1.77% (active) | -51.1% (active) | -32.9% (active) | -45.3% (active) | -15.3% (active) | -8.6% (active) |
| CCOc1ccccc1/C=N\N=C\c1ccccc1O | 100% | 101% | 97.6% | 97.8% | 104% | 95.8% | 95.5% |  | 112% | 100% | 93.5% | 52% | 121% | 100% | 92.9% | 91.2% | 72.5% | 90.3% | 91.5% | 71.6% |
| CC[C@@H](C(=O)[C@@H](C)[C@@H](O)[C@H](C)[C@@H]1O[C@@H]([C@@H](CC)C(=O)N(CC)CC)CC[C@@H]1C)C1O[C@]2(C=CC(=O)[C@]3(CC[C@@](C)([C@H]4CC[C@](O)(CC)[C@H](C)O4)O3)O2)[C@H](C)C[C@@H]1C (stereo not given in full) | 11% | 13.1% | 30.2% | 23.4% | 6.72% (active) | 7.83% (active) | -42.9% (active) | 13% |  | 11.4% | 16.8% | 0.811% (active) | 29.1% | 6.1% (active) | 7.58% (active) | 36.6% | 22.7% | 34.3% | 19.6% |  |
| CN1CCN(c2cc3c(cc2F)c(=O)c(C(=O)O)cn3-c2ccc(F)cc2)CC1 | 99.2% | 91.2% | 55.2% | 98.2% | 106% | 90.4% | 95.5% | 90.2% |  |  | 97.3% | 68.7% | 103% | 95.1% | 94.7% | 86.8% |  | 84.7% | 108% | 102% |
| CC(C)c1cc(N=O)cc(C(C)C)c1O | 98.4% | 109% | 99.9% | 95.2% | 98.5% | 97.5% | 105% | 96.3% |  | 107% | 94.2% |  | 115% | 98.6% | 95.2% | 108% | 89.1% | 96.1% | 105% | 101% |
| c1ccc(CSc2ncccc2-c2nnc(SCCN3CCOCC3)o2)cc1 | 105% | 111% | 79.6% | 115% | 117% | 111% | 102% | 113% | 107% |  | 114% |  | 118% | 124% | 100% | 107% | 103% | 108% | 108% | 103% |
| O=C(Nc1cccc2c1CCCC2)c1cc2ccccc2cc1O | 30.8% | 90.5% | 63.8% | 30.1% | 33.8% | 12.8% | -37.8% (active) | 23% |  | 41.1% | 25.6% | 17.5% | 88.1% | 38.4% |  | 10.6% | 20.6% | 27.2% | 59.8% | 20.9% |
| COc1ccc(-c2cc(-c3ccc(OC)c(OC)c3)nc(SCCCC(=O)NO)n2)cc1 | 2.78% (active) | 4.72% (active) | -19% (active) | 11.2% | -9.1% (active) | 1.17% (active) | -65.2% (active) | -55.2% (active) |  | -5.66% (active) |  | -74.3% (active) | -0.0305% (active) | -24.9% (active) | -29.2% (active) | -32.4% (active) | 7.15% (active) | -79% (active) | -15.3% (active) |  |
| Cc1cc(Br)nnc1Br | 102% | 113% | 75.4% | 110% | 112% | 110% | 94.7% | 111% |  | 123% | 109% |  | 124% | 108% | 101% |  | 93.4% | 108% | 114% | 97.8% |
| COc1ccc(C2CC(c3cccs3)=NN2c2ccc(S(N)(=O)=O)cc2)cc1 (stereo not given) | 84.3% | 86.8% | 70.7% | 77.4% | 78% | 49.9% | 60.8% | 42.8% | 63.2% |  | 91.3% |  | 108% | 90.2% | 88.9% | 78.5% | 71.3% | 102% |  | 76.3% |
| N#Cc1c(N)nc(-c2cc(F)cc(C(F)(F)F)c2)nc1-c1ccccc1F | 67.4% | 39.7% | 13.6% | 46.5% | 19.5% | 81.4% | 93.6% | 84% | 75.9% |  |  | 33.3% | 38.1% | 2.03% (active) | 78.1% | 5.56% (active) | 50.1% | 54% | 38.6% |  |
| NC1=NC(c2ccccc2)C2=C(N1)/C(=C/c1ccccc1)CCC2 (stereo not given) | 84.9% | 32.2% | 85.6% | 97.5% | 34.8% | 78.7% | 98.9% | 77.5% |  | 87.1% | 91.6% | 70.5% |  | 108% | 93.8% | 75% | 77.8% | -4.8% (active) | 95% | 91% |
| Cc1ccc(C2NC(=S)N3C(c4ccc(C)cc4)NC(=S)N23)cc1 (stereo not given) | 29.5% | 17.8% | 127% | 44.5% | 28.3% | 34.4% | 17.1% | 34.6% |  | -32.9% (active) | 52.5% | 12.7% |  | 63.4% |  | 49.6% | 24.8% | 51.4% | 43.1% | 12.3% |
| CCN(CC)CCOc1cccc2c1C(=O)c1ccccc1C2=O | 94.6% | 80.6% | 86.4% | 92.1% | 93.4% | 83.5% | 93.7% | 95.2% |  | 91.8% | 90.9% |  | 97.6% | 92.5% |  | 87.5% |  | 84.1% | 95.2% | 92.6% |
| O=C(/C=C/C=C/c1c(C2CC2)nc2ccccc2c1-c1ccc(F)cc1)c1cccs1 | 18.6% | -38.5% (active) | 43.4% | 42.3% | -19.4% (active) | 24.9% | -77.1% (active) | 13.3% |  | -76.5% (active) | 38.1% | -43.8% (active) | 22.4% | -42.6% (active) |  | -21.7% (active) |  | -71.5% (active) | 49.3% |  |
| O=C(N/N=C/c1ccc([N+](=O)[O-])cc1)c1ccccc1Nc1cccc(C(F)(F)F)c1 | 98.6% | 69.8% | 87.1% | 105% | 89.2% | 91% | 83.1% | 90.8% |  | 80.9% | 99.5% | 78.4% | 173% | 91% | 76.9% | -6.91% (active) | 109% | 98.1% | 92.4% | 91.9% |
